# Data reported in the supplement of paper PMC6411743.
# ± gives the standard deviation of the averaged measurements. Targets with the largest changes are over-represented here; the source holds about 5,400 in all.
# Target: T1, UniProt Q92796-3|Q5JUW8|Q92796
# T1 sequence (whole entry): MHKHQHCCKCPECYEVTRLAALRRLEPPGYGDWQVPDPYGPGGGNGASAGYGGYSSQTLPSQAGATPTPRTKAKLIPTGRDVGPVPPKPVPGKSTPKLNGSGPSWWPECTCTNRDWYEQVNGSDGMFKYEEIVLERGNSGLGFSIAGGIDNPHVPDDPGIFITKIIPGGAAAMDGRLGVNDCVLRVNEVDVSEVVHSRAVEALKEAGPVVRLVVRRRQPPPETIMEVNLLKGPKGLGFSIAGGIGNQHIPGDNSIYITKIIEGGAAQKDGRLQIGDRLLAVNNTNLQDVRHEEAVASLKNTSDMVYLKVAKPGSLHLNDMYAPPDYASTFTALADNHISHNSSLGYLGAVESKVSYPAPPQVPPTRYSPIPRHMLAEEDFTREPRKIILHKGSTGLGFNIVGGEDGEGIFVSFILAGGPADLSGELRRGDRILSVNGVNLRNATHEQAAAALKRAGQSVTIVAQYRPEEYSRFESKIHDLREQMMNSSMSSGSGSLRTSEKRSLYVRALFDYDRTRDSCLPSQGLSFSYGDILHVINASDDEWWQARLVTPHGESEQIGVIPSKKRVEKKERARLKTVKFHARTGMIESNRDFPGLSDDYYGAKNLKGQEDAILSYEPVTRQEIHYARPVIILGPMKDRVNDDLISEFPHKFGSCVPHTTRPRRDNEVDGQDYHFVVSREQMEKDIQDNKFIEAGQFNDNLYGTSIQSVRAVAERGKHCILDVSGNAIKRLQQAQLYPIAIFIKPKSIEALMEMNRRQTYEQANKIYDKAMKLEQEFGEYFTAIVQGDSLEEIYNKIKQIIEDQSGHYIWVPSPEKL
# Assay: NP40-soluble protein abundance relative to vehicle (solubility fold change) (ratio); higher = more soluble protein in presence of GTP
# How it was run: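 Eight concentrations, 0.1 to 10 mM, were tested on Jurkat crude lysate for 10 min at room temperature and then 3 min at 37 °C, in three independent experiments. The lysate was solubilised with 0.8% NP40 and benzonase, ultracentrifuged, and the supernatant TMT-labelled for LC-MS/MS. Each value is the fold change against the detergent-processed vehicle in its own replicate, from vsn-normalised intensities.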
smiles,measurement,setting,value
Nc1nc2c(ncn2[C@@H]2O[C@H](COP(=O)(O)OP(=O)(O)OP(=O)(O)O)[C@@H](O)[C@H]2O)c(=O)[nH]1 [guanosine triphosphate],NP40-soluble protein abundance,concentration: 0.1mM,1.15 ± 0.034
same,NP40-soluble protein abundance,concentration: 0.5mM,1.17 ± 0.023
same,NP40-soluble protein abundance,concentration: 1mM,1.17 ± 0.037
same,NP40-soluble protein abundance,concentration: 2mM,1.17 ± 0.038
same,NP40-soluble protein abundance,concentration: 4mM,1.13 ± 0.03
same,NP40-soluble protein abundance,concentration: 6mM,1.12 ± 0.07
same,NP40-soluble protein abundance,concentration: 8mM,1.18 ± 0.018
same,NP40-soluble protein abundance,concentration: 10mM,1.14 ± 0.037
